About 17,000 (5.5%) of roughly 310,000 compounds were called active. Entries that show only a call come without a potency. About 11% were inconclusive and are not listed. Only a selection was taken, and actives are over-represented in it overall. Unmarked numbers belong to inactive results. Calls come from the whole dose curve; as a rule, active = well fitted inhibition curve with a large enough effect; inconclusive = small, poorly fitted or top-dose-only effect, or effect the other way; inactive = no such curve, though single readings can be large or run the other way.
Molecular target: Nuclear receptor ROR-gamma (Mus musculus) (UniProt P51450)
Sequence (P51450 whole entry, looked up): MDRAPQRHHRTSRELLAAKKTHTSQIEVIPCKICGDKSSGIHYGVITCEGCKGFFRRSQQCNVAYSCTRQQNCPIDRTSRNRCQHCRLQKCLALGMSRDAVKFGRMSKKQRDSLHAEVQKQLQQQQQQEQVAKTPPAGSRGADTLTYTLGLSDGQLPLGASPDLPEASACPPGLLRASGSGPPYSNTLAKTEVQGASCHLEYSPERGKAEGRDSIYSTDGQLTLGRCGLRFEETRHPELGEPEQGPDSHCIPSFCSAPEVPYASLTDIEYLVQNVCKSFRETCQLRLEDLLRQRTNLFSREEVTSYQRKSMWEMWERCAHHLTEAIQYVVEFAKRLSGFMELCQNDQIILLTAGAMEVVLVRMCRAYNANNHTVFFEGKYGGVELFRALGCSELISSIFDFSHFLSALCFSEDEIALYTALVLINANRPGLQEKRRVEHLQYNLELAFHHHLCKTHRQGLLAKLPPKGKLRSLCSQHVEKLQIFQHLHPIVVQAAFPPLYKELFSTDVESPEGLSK
Assay: qHTS for inhibitors of ROR gamma transcriptional activity; note: nearly all actives have a fitted effect of over 60% in size
Conditions: Drosophila S2 Gal4-RORgamma UAS-luciferase reporter, 20 h; series mostly up to 53.6 µM
Description: NIH Molecular Libraries Probe Production Network [MLPCN] NIH Chemical Genomics Center [NCGC] MLPCN Grant: R03 DA026211-01 Assay Provider: Dan Littman, New York University Assay Overview: The retinoic acid-related orphan receptor (ROR) gamma is a transcription factor that has a central role in the differentiation of Th17 cells, a subset of T helper cells that secrete the inflammatory cytokines IL-17, IL-17F, and IL-22. Th17 cells have been implicated in graft versus host disease, autoimmune disease and asthma. ROR gamma is induced in naive T helper cells in the presence of TGF-beta combined with IL-6, IL-21, or IL-23, and thereafter directs the expression of the Th17 lineage cytokines. To study the mechanism of action of ROR gamma, an insect cell-based assay was screened. This Drosophila Schneider cell line was stably transfected with two vectors: a gene expressing a fusion of the Gal4 DNA binding domain and ROR gamma transactivation domain under the control of the metallothionine promoter and a Photinus luciferase reporter regulated by the Gal4 binding site enhancer, UAS. […] Small molecule inhibitors of ROR gamma activity are detected by a decrease in luciferase reporter activity.
Assay Protocol Summary: For screening, 600 cells in 4 uL/well were dispensed into white solid 1536-well plates (Grenier) using a solenoid-based dispenser. Following transfer of 23 nL compound or DMSO vehicle by a pin tool, the plates were incubated 1 hr at ambient temperature, and 1 uL/well copper sulfate (700 uM final concentration) was added. The plates were centrifuged 15 s at 1000 RPM and incubated 20 hr at ambient temperature. After addition of 1.5 uL Photinus luciferase detection reagent, the plates were incubated 10 min at ambient temperature and then read by an ViewLux (Perkin Elmer) to detect luminescence. Keywords: NIH Roadmap, MLPCN, MLI, MLSMR, qHTS, NCGC, qHTS, nuclear hormone receptor, retinoic acid-related orphan receptor, ROR gamma
Potency is the fitted concentration of half-maximal effect.

| Compound | Potency | activity change, negative = inhibition |
| --- | --- | --- |
| CCOC(=O)c1ccc(NC2Nc3cc(C)nn3S2)cc1 (stereo not drawn) | inactive | – |
| CCc1ccc(NC2Nc3cc(C)nn3S2)cc1 (stereo not drawn) | 1.58 µM (active) | – |
| COC(=O)CNC(=O)c1ccc(OC2CCN(C(=O)C3CC3)CC2)cc1 | inactive | – |
| CCOC(=O)CNC(=O)/C(=C\c1ccc(F)cc1)NC(=O)c1ccccc1 | inactive | – |
| O=C(CNC(=O)c1ccc(Br)o1)Nc1ccccc1 | inactive | – |
| O=c1cc(-c2ccc(O)c(O)c2)oc2cccc(O)c12 | 14.1 µM (active) | – |
| COc1ccc(C2=Nc3cc(C)ccc3OC2)cc1 | 10 µM (active) | – |
| COc1cccc2sc(N(CCCN(C)C)C(=O)CCS(=O)(=O)c3ccccc3)nc12 | 11.2 µM (active) | – |
| Cc1cccc(C(=O)OCC(=O)Nc2ccc(F)cc2)c1 | inactive | – |
| Cc1ccc(C(=O)NCCN2CCOCC2)cc1C | inactive | – |
| CCOC(=O)C1(Cc2ccccc2C)CCCN(C(=O)c2ccc(COC)o2)C1 (stereo not drawn) | inactive | – |
| Cc1cccc(-c2nc3ccc(C(=O)NCCN4CCN(C)CC4)cc3nc2-c2cccc(C)c2)c1 | 12.6 µM (active) | – |
| Cc1cc(-c2ccc(C)c(S(=O)(=O)NCCCN(Cc3ccccc3)C(C)C)c2)on1 | inactive | – |
| CCOc1ccc(/C=N/NC(N)=S)cc1 | 5.01 µM (active) | – |
| C=CCCN(Cc1ccccc1)S(=O)(=O)c1ccccc1Br | inactive | – |
| Cc1nc2ccccc2cc1OCc1ccc(F)cc1 | inactive | – |
| COc1cccc(N(CC(=O)NC2CCCC2)C(=O)Cn2nnc(-c3ccc(C)o3)n2)c1 | inactive | – |
| CCOc1ccccc1NC(=O)Cn1ncc2ccc([N+](=O)[O-])cc21 | inactive | – |
| COc1ccc(NC(=O)NN2CCN(C)CC2)c(OC)c1 | inactive | – |
| O=c1oc2ccccc2cc1-c1cn(-c2ccccc2)c(=S)[nH]1 | 1.26 µM (active) | – |
| CC1(C(=O)O)CCC(C(=O)Nc2ccc(Cl)c(Cl)c2)C1(C)C (stereo not drawn) | inactive | – |
| CC1CN(C(=S)Nc2ccccc2F)CC(C)O1 (stereo not drawn) | inactive | – |

| Compound | Potency | activity change, negative = inhibition |
| --- | --- | --- |
| CC(=O)Nc1ccc(S(=O)(=O)NC2Cc3ccccc3C2)cc1 | inactive | – |
| CN(CCC1CCOCC1)C(=O)CC1C(=O)NCCN1Cc1cccc(F)c1 (stereo not drawn) | inactive | – |
| CCNC(=O)N1CCCC(C(=O)c2ccc(-c3ccccc3)cc2)C1 (stereo not drawn) | inactive | – |
| COc1ccc(C(=O)Cc2cnn(-c3ccccc3)c2)c(O)c1 | inactive | – |
| CCCN1CNC(=S)N(CCc2ccccc2)C1 | 3.98 µM (active) | – |
| CN(C)C(=S)Nc1ccc(Br)cc1Cl | inactive | – |
| Oc1ccccc1-c1cc(-c2ccc(Cl)cc2)n[nH]1 | 7.08 µM (active) | – |
| Cc1cccn2c(=O)c3cc(C(=O)NC4CCCCC4)sc3nc12 | inactive | – |
| COc1cccc(CNC(=O)CCN2C(=S)NC(C)(C)CC2C)c1 (stereo not drawn) | inactive | – |
| S=C(NCCc1ccccc1)Nc1ccccc1 | 3.16 µM (active) | – |
| COc1ccc(S(=O)(=O)n2nc(C)c(S(=O)(=O)N3CCOCC3)c2C)cc1 | inactive | – |
| Cc1cc(C)cc(NC(=O)C2CCCN2S(=O)(=O)c2cccc3cccnc23)c1 (stereo not drawn) | inactive | – |
| CCC(C)N1CC(=O)N2Cc3[nH]c4ccccc4c3C[C@H]2C1=O (stereo partly drawn) | inactive | – |
| CCc1cc(-c2nnc(SCC(=O)NC3CC3)n2C)cs1 | inactive | – |
| Cc1cc(-c2csc(N)n2)c(C)n1Cc1ccccc1 | inactive | – |
| Cc1ccc(C2SCC(=O)N2c2ccccc2)cc1 (stereo not drawn) | inactive | – |
| O=C(NCCCN1CCOCC1)c1cc(-c2cccc(O)c2)on1 | inactive | – |
| COc1ccc(/C=N/Nc2nc(-c3ccc(C)cc3)c(C#N)c(=O)[nH]2)cc1 | – | 20.4% [at 1.91 µM] |
| COc1ccc(/C=C2\NC(=O)[C@@H]3Cc4ccccc4CN3C2=O)cc1 | inactive | – |
| COCCN(C(=O)CCC(=O)Nc1nccs1)C(C(=O)NCCC(C)C)c1ccc(F)cc1 (stereo not drawn) | inactive | – |
| Nc1cc(N)nc(SCc2cccc(F)c2)n1 | inactive | – |
| COc1cc(/C=C2/C(=O)ON=C2C)ccc1OCc1cccc(F)c1 | inactive | – |

| Compound | Potency | activity change, negative = inhibition |
| --- | --- | --- |
| CC(=O)NC(=S)Nc1ccc(NC(=O)c2cccnc2)cc1 | inactive | – |
| CC(=O)c1cccc(OCc2cc(C(=O)NC(C)Cc3cccnc3)no2)c1 (stereo not drawn) | inactive | – |
| CC1=C(C(N)=O)C(c2ccc3c(c2)OCO3)n2nc(-c3cccc(C)c3)nc2N1 (stereo not drawn) | 5.62 µM (active) | – |
| COc1ccc(/C=C2\SC(=N)N(c3ccc(F)cc3)C2=O)cc1 | inactive | – |
| COc1cc(C(=O)N/C(=C\c2cn(C)c3ccccc23)C(=O)N2CCOCC2)cc(OC)c1OC | inactive | – |
| NS(=O)(=O)c1cccc(NC(=O)CC23CC4CC(CC(Br)(C4)C2)C3)c1 | inactive | – |
| O=C(CN1CCN(c2ccc(O)cc2)CC1)Nc1ccc(-c2ccccc2)cc1 | inactive | – |
| CC(C)(C)C1CCC(=NNC(=O)c2cc(-c3ccccc3)n[nH]2)CC1 (stereo not drawn) | 11.2 µM (active) | – |
| COc1cccc(/C=N/NC(=O)c2[nH]nc3c2CCc2ccccc2-3)c1O | 0.794 µM (active) | – |
| COc1cc(C(=O)NCCOC(=O)c2cccc(N(C)C)c2)cc(OC)c1OC | inactive | – |
| COc1ccc(NC(=O)N2CCC(Cc3ccccc3)CC2)cc1 | inactive | – |
| CC(=O)N1CC(=O)N(CC(=O)Nc2ccc(Br)cc2)C1=S | inactive | – |
| CN1CCN(c2ccc(NC(=O)c3ccc4c(c3)[nH]c(=O)n4Cc3ccc(F)cc3)cc2)CC1 | inactive | – |
| COc1ccccc1CNC(=O)c1ccc(N(C)S(=O)(=O)c2ccc(C)cc2)cc1 | inactive | – |
| CNC(=S)NNC(=O)c1ccc(N(C)C)cc1 | inactive | – |
| CCCC(=O)N(CCN1CCOCC1)c1nc2ccc(OCC)cc2s1 | inactive | – |
| COc1cc(OC)c(NC(=O)c2ccc(Br)o2)cc1Cl | inactive | – |
| CCOC(=O)c1sc(=NC(=O)c2ccc(Br)cc2)n(C)c1C | inactive | – |
| S=c1[nH]nc(/C=C/c2ccccc2)o1 | 12.6 µM (active) | – |
| O=c1[nH][nH]c(=O)c2cc(N3CCCC3)ccc12 | inactive | – |
| CC(C)C(c1nnnn1C1CCCCC1)N1CCN(C(=O)c2ccco2)CC1 (stereo not drawn) | inactive | – |
| COc1ccc(-c2cn3ccsc3n2)cc1 | inactive | – |

| Compound | Potency | activity change, negative = inhibition |
| --- | --- | --- |
| CCCOc1cccc(C(=O)Nc2ccccc2C(=O)N2CCN(C)CC2)c1 | inactive | – |
| O=C(CCc1nc2ccccc2c(=O)[nH]1)OCC(=O)c1cccc(Cl)c1 | inactive | – |
| Cc1cn([C@H]2CC(F)[C@@H](CO)O2)c(=O)[nH]c1=O (stereo partly drawn) | inactive | – |
| COC(=O)Cc1cnc(NC(=O)CSc2nc(C(C)C)cc(=O)[nH]2)s1 | inactive | – |
| COc1ccc(CN2CCn3ncc(C(=O)Nc4ccc(Cl)cc4Cl)c3C2=O)cc1 | inactive | – |
| CCOc1cc(C)ccc1OCc1nnc(SCC(=O)Nc2cccc(C(=O)O)c2)n1-c1ccccc1 | inactive | – |
| Cc1nc(-c2ccc(F)cc2)c(CC(=O)N2CCN(S(=O)(=O)c3ccc(F)cc3)CC2)s1 | inactive | – |
| Cc1ccc(NC(=O)c2cc3ccccc3o2)cc1 | inactive | – |
| Cc1ccn2c(=O)c(C(=O)NCCC3=CCCCC3)c(O)nc2c1 | inactive | – |
| Cn1nccc1C(=O)NC1CCCc2c1cnn2-c1ccc(F)cc1F (stereo not drawn) | inactive | – |
| Cc1cc(C)cc(C(=O)OCC(=O)NCCNC(=O)COC(=O)c2cc(C)cc(C)c2)c1 | 0.0708 µM (active) | – |
| COc1ccc(C(=O)NC(=S)NC2CCCCC2)cc1 | 2.82 µM (active) | – |
| Cc1cccc(N(Cc2ccccc2)C(=O)c2ccccc2F)c1 | inactive | – |
| COc1ccc(NC(=S)N2CCCC(CO)C2)c(OC)c1 (stereo not drawn) | inactive | – |
| COc1ccc(-c2nn(-c3ccccc3)cc2/C=C\C(=O)Nc2ccc(C(=O)O)cc2)cc1 | inactive | – |
| O=C1CN(C(=O)c2ccccc2F)C(c2ccc(F)cc2)c2cc(F)ccc2N1 (stereo not drawn) | inactive | – |
| CCCCc1ccc(NC(=S)NCCCN2CCOCC2)cc1 | 10 µM (active) | – |
| COc1cc(/C(=C/c2ccccc2)c2ccccc2)c2c(c1)oc1ccccc12 | inactive | – |
| Cc1ccc(S(=O)(=O)N2CCCC(C(=O)N3CCN(C)CC3)C2)cc1 (stereo not drawn) | inactive | – |
| CCN(c1cccc(C)c1)S(=O)(=O)c1ccc(-c2coc(C)n2)cc1 | inactive | – |
| CC(=O)Nc1ccc(NC(=O)CCCNC(=O)c2ccc(Cl)cc2)cc1 | inactive | – |
| O=C(CCNc1n[nH]c(=O)[nH]c1=O)N/N=C\c1ccc(Br)cc1 | inactive | – |

| Compound | Potency | activity change, negative = inhibition |
| --- | --- | --- |
| Cc1nc(-c2ccccc2)sc1C(=O)/C=C/N(C)C | inactive | – |
| CCCNC(=O)c1ccc(N2CCC3(CC2)CC(c2ccc(Cl)cc2)=NO3)c([N+](=O)[O-])c1 | inactive | – |
| CC1=CC(C)(C)Nc2ccc(OC(=O)CN3C(=O)C4CCCCC4C3=O)cc21 (stereo not drawn) | 4.47 µM (active) | – |
| CC(=O)Nc1ccc(N2C(=O)C3C4C=CC(CC4)C3C2=O)cc1 (stereo not drawn) | inactive | – |
| CN1CCN(C(=O)C(=O)c2cn(CC(=O)N3CCCC3)c3ccccc23)CC1 | inactive | – |
| Cc1c(NC(=O)CSc2cccc3cccnc23)c(=O)n(-c2ccccc2)n1C | 7.94 µM (active) | – |
| CCC(C)C(NC(=O)C1CCC(=O)N1C(=O)OCc1ccccc1)C(=O)NC(C(=O)N1CCCC1C(N)=O)C(C)CC (stereo not drawn) | inactive | – |
| N#Cc1ccc(C(=O)Nc2cccc3cccnc23)c(F)c1 | inactive | – |
| COC(=O)c1cn(-c2ccccc2)nc1-c1cccnc1 | inactive | – |
| CN(C(=O)COc1ccccc1)c1nnc(-c2ccncc2)s1 | inactive | – |
| O=C(c1cc(-c2ccc(Cl)cc2)on1)N1CCN(c2ccccc2)CC1 | inactive | – |
| S=C(NCCCc1ccccc1)Nc1ccc(Br)cc1 | 8.91 µM (active) | – |
| COc1ccc(S(=O)(=O)N2CCC(C(=O)NCCC(=O)NCc3cccc(OC)c3)CC2)cc1 | inactive | – |
| CC(=O)NCCC(=O)Nc1cc(S(=O)(=O)N2CCCCC2)ccc1Oc1cccc(C)c1 | inactive | – |
| CC(=O)N1c2ccc(S(=O)(=O)NCCC(=O)N(C)C3CCCCC3)cc2CC1C (stereo not drawn) | inactive | – |
| Cc1cc(C)n(-c2cc(Oc3ccccc3)ncn2)n1 | inactive | – |
| Cc1ccc([N+](=O)[O-])cc1S(=O)(=O)N1CCCN(C)CC1 | inactive | – |
| COc1ccc(OCc2cc(C(=O)NCC3(C)COC3)no2)c(Cl)c1 | inactive | – |
| CCOC(=O)CSc1nc2ccc(C)cc2n2cnnc12 | inactive | – |
| COc1ccc(C(C(=O)NCC2CCCO2)N(C(=O)Cn2nnc3ccccc32)c2ccc(NC(C)=O)cc2)cc1OC (stereo not drawn) | inactive | – |
